From PubChem BioAssay AID2132 (NMMLSC, 2009)
A number with no mark means an inactive call. Calls of active or inactive are those of the source.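 Rule for the calls: active = inhibition above 20%; inactive = the rest.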 Peptide text beside a SMILES is read from it. * marks the point of attachment. Cbz = O=C(OCc1ccccc1)*

Test: yeast 26S proteasome protease site inhibitors – biochemical, fluorogenic peptides, secondary, counter-screen for 26S proteasome disassembly project (AID 2132)
Conditions: fluorogenic peptide cleavage rate, with Ac-nLPnLD-amc, at 100 µM, active compounds read high

SMILES | inhibition
CC(=O)N1C(=O)C(=C2C=C(C)OC(C)=C2)c2ccccc21 | 20%
CC(C)C[C@@H](C=O)NC(=O)[C@H](CC(C)C)NC(=O)[C@H](CC(C)C)NC(=O)OCc1ccccc1 (Cbz-Leu-Leu-Leu-aldehyde) | 27% (active)
